In PubChem BioAssay AID720517 (National Center for Advancing Translational Sciences (NCATS), 2013):
Records with an inconclusive call do not appear. Where a call stands in place of a potency, no number is given. The source made the active and inactive calls. The call rests on the fitted dose curve; in most records, active means well fitted activation curve with a large enough effect; inconclusive means small, poorly fitted or top-dose-only effect; inactive means flat fitted curve, though single readings scatter.

Assay: qHTS for Inhibitors of Cell Surface uPA Generation: FP59 Counterscreen for Cherry-picked Compounds
Conditions: FP59 anthrax toxin cytotoxicity counterscreen, cells; series mostly up to 115 µM
Potency means the concentration at half of the fitted maximal effect.

Q: Which Potency does the source give for COc1ccc([C@H]2CC(=O)C=C(c3ccc(CNC(=O)OC(C)(C)C)cc3)C2)cc1 here?
A: Its Potency is “inactive”.

Q: With O=C(Nn1cnnc1)c1ccc(Cl)cc1 as the compound, how does the Potency read?
A: The Potency was “inactive”.

Q: Which Potency does the source give for COc1ccc(C)cc1NC(=O)NNC(=O)C1CCC(C(C)(C)C)CC1 (centres undefined) here?
A: Its Potency is “inactive”.

Q: With CC(CCc1ccccc1)NC(=O)c1ccc(NC(=O)c2cccc(Br)c2)cc1 (centres undefined) as the compound, how does the Potency read?
A: Its Potency is “inactive”.

Q: For CCN1CCCCC(=N/O)/C(=N/O)CCCC1, which Potency is on record?
A: The Potency was “inactive”.

Q: With CC(C)(C)OC(=O)N(Cc1ccccc1)Cc1ccccc1OCc1cccc(NC(=O)C2CC2)c1 as the compound, how does the Potency read?
A: Its Potency is “inactive”.

Q: Which Potency does the source give for CCOC(=O)Cn1c(=O)cc(C)c2cccc(C)c21 here?
A: Its Potency is “inactive”.

Q: For CCCCNc1c(-c2ccc(-c3cccc(Cl)c3)cc2)nc2ccccn12, which Potency is on record?
A: Its Potency is “inactive”.

Q: For COc1ccc(NC(=O)c2cccnc2N2CCOCC2)cc1, which Potency is on record?
A: The Potency was “inactive”.

Q: For Cc1ccc(-n2nc3c(c2NC(=O)c2ccc4c(c2)OCO4)CS(=O)C3)c(C)c1 (centres undefined), which Potency is on record?
A: Its Potency is “inactive”.

Q: With CCOC(=O)C1=CC[C@@H](c2cc3ccc(OC)cc3n2C)N(S(=O)(=O)c2ccc(C)cc2)[C@H]1C(=O)OCC as the compound, how does the Potency read?
A: Its Potency is “inactive”.

Q: Which Potency does the source give for CCOc1cc(S(=O)(=O)NC2CC(C)(C)NC(C)(C)C2)ccc1Cl here?
A: The Potency was “inactive”.

Q: For C=CCN1C=C2C(=O)C(C)(OC(=O)c3cnc4ccccc4n3)C(=O)C=C2C=C1/C=C/COC (centres undefined), which Potency is on record?
A: Its Potency is “inactive”.

Q: For CC(C)C1Oc2ccccc2N(CC(=O)NC2CCCCC2)C1=O (centres undefined), which Potency is on record?
A: The Potency was 58.5 µM (active).

Q: For CC(=O)Nc1ccc(OS(=O)(=O)c2c(C)cc(C)cc2C)cc1, which Potency is on record?
A: The Potency was “inactive”.

Q: Which Potency does the source give for CC(=O)Oc1ccc(OC(C)=O)c(SCCCCCCl)c1 here?
A: Its Potency is “inactive”.

Q: Which Potency does the source give for CCN(CC)CCCn1c2c(c(SCC(=O)Nc3cccc4ccccc34)nc1=O)CCC2 here?
A: The Potency was “inactive”.

Q: With Cc1cc(N2C(=O)C(O)=C(C(=O)c3ccco3)C2c2ccc(Cl)cc2)no1 (centres undefined) as the compound, how does the Potency read?
A: Its Potency is “inactive”.

Q: Which Potency does the source give for O=[N+]([O-])c1ccc(C[n+]2cccc(O)c2)cc1 here?
A: Its Potency is “inactive”.

Q: With CCCCn1c(=NC(=O)c2ccco2)c(C(=O)OCC)cc2c(=O)n3cccc(C)c3nc21 as the compound, how does the Potency read?
A: Its Potency is “inactive”.

Q: With CCCOc1ccc(S(=O)(=O)NNC(=O)c2cc3ccccc3o2)cc1 as the compound, how does the Potency read?
A: Its Potency is “inactive”.

Q: For O=C(O)c1ccc(-c2ccc(/C=C3\NC(=O)N(Cc4ccc(Cl)cc4)C3=O)o2)cc1, which Potency is on record?
A: Its Potency is “inactive”.

Q: Which Potency does the source give for CCC(NC(=S)NCc1ccc(F)cc1)c1ccccc1 (centres undefined) here?
A: Its Potency is “inactive”.

Q: With CSc1ccc(CNCCCN(C)C)cc1 as the compound, how does the Potency read?
A: The Potency was “inactive”.

Q: Which Potency does the source give for O=C(NCC1CCCO1)c1c(O)c2cccc3c2n(c1=O)CCC3 (centres undefined) here?
A: Its Potency is “inactive”.

Q: For C[C@H](CO)N1C[C@H](C)[C@H](CN(C)S(=O)(=O)c2cn(C)cn2)Oc2ccc(NC(=O)Nc3ccc(C(F)(F)F)cc3)cc2CC1=O, which Potency is on record?
A: The Potency was “inactive”.

Q: For NC(=O)C1CCN(C(=O)c2cccc3ccccc23)CC1, which Potency is on record?
A: Its Potency is “inactive”.

Q: For O=C(NCc1ccc2c(c1)OCO2)c1ccccn1, which Potency is on record?
A: Its Potency is “inactive”.

Q: For C=CCc1cc(S(=O)(=O)c2ccc(O)c(CC=C)c2)ccc1O, which Potency is on record?
A: The Potency was “inactive”.

Q: With C[C@@]12C(=O)N(CC3CCCO3)CC(=O)N1[C@H]1c3cc(Cl)ccc3OC[C@@H]1[C@@H]2c1ccccc1 (some centres undefined) as the compound, how does the Potency read?
A: The Potency was “inactive”.

Q: Which Potency does the source give for COCCNC(=O)COCc1cc(-c2ccc3c(c2)OCO3)on1 here?
A: The Potency was “inactive”.

Q: For CCN(CC)CCNC(=O)/C(=C/c1cn(CC)c2ccccc12)NC(=O)c1cc(OC)c(OC)c(OC)c1, which Potency is on record?
A: Its Potency is “inactive”.

Q: With COc1ccc2nc(SC(C)C(=O)NC3(C#N)CCCCC3)[nH]c2c1 (centres undefined) as the compound, how does the Potency read?
A: Its Potency is “inactive”.

Q: Which Potency does the source give for COc1ccc(C(CNC(=O)C(C)Oc2ccc(Br)cc2)N2CCCC2)cc1 (centres undefined) here?
A: Its Potency is “inactive”.

Q: For C=CC1=C(C(=O)O)N2C(=O)[C@@H](NC(=O)/C(=N\O)c3csc(N)n3)[C@H]2SC1 (stereo in doubt), which Potency is on record?
A: The Potency was “inactive”.

Q: Which Potency does the source give for Cc1ccc(S(=O)(=O)NCC(=O)OC(C)C(=O)NCc2ccc3c(c2)OCO3)cc1 (centres undefined) here?
A: Its Potency is “inactive”.

Q: Which Potency does the source give for COc1ccc([C@@H]2[C@@H]3C(=O)N(C(C)(C)C)C(=O)[C@@H]3[C@]3(C)C(=O)N(c4cccc(Cl)c4)C(=O)N23)cc1 here?
A: Its Potency is “inactive”.

Q: With O=C(COc1cccc2ccccc12)NNC(=O)c1cnccn1 as the compound, how does the Potency read?
A: The Potency was “inactive”.

Q: With COc1ccc(CN2CCNC(=O)C2CC(=O)NCC2CCOCC2)cc1C (centres undefined) as the compound, how does the Potency read?
A: The Potency was “inactive”.
